# FMDV inh – foot and mouth disease virus antiviral activity; FMDV antiviral cell-based qHTS; Potency, µM (top dose mostly 57.9 µM), for the others: top-dose activity change, negative = inhibition, most hits filed as inhibitors; 1.2% of 410,000 active; calls by dose curve; tested in HEK293T cells; note: read-out not given here; potency is the fitted concentration of half-maximal effect; % is set by controls: 0 for no effect and ±100 for the full control effect; nearly all actives have a fitted effect of over 45% in size
# HCMV antiviral – blocks human cytomegalovirus replication | HFF cells, HCMV-luciferase reporter, 72 h; stronger effect = lower value | 4.5% of 410,000 active | activity change, negative = inhibition, % at 57.5 µM; in the data active = activity change below about -60%; inconclusive = no clear call, values can overlap the other calls; inactive = above about -39%; note: % is set by controls: 0 for no effect and ±100 for the full control effect
#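 Two compound doses tested in HFFs infected with HCMV-luciferase, MOI 1 PFU/cell, 72 h at 37C. Lysate luminescence read with OneGlo; data normalized against buffer-only and 10uM Salinomycin inhibitor controls.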
# HCV inhibitor – HCV inhibition | 3.4% of 340,000 active | Huh7.5.1 HCVcc-Cre infection, luciferase reporter, 44 h | Potency, µM (series often up to 41.8 µM), for the others: at the top dose activity change, negative = inhibition, actives largely listed as inhibitors; active = well fitted inhibition curve with a large enough effect; inconclusive = small, poorly fitted or top-dose-only effect, or another doubt; inactive = no such curve, though single readings can be large or run the other way; note: potency is the fitted concentration of half-maximal effect; % is set by controls: 0 for no effect and ±100 for the full control effect
#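 Infectious HCVcc-Cre (~0.5 moi) was added to cells just after compound, with cells seeded 4 h earlier at 1,000 per well. Luciferase activity after 44 h culture reported infection; substrate was incubated 15 min at room temperature before reading.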
# LASV entry inh – Lassa virus entry inhibition; Lassa virus pseudotype entry inhibition, cell reporter; Potency, µM (series often up to 37.9 µM), for the others: top-dose activity change, negative = inhibition, actives largely listed as inhibitors; 1.2% of 300,000 active; AID 540256; calls by dose curve; tested in HEK293 cells; note: potency is the fitted concentration of half-maximal effect; % is set by controls: 0 for no effect and ±100 for the full control effect; nearly all actives have a fitted effect of over 50% in size
# SARS PLP yeast – inhibitors of SARS-CoV papain-like protease in yeast; S. cerevisiae expressing SARS-CoV PLpro, growth rescue; Potency, µM (highest dose often 32.9 µM), without a hit: top-dose activity, positive = growth rescue, usual class: activators; 0.19% of 330,000 active; AID 485353; calls by dose curve; note: potency is the fitted concentration of half-maximal effect; 0% is about no effect; nearly all actives have a fitted effect of over 55% in size
# Marburg entry inh – inhibitors of Marburg virus binding or cell entry; Marburg virus pseudotyped entry inhibition, cell reporter; Potency, µM (series often up to 37.8 µM), for inactives: top-dose activity change, negative = inhibition, usual class: inhibitors; 1.8% of 300,000 active; calls by dose curve; tested in HEK293 cells; note: potency is the fitted concentration of half-maximal effect; % is set by controls: 0 for no effect and ±100 for the full control effect
# * hit, by the source's call; ? = inconclusive; . = no result shown; + = active, no number; ! = not confirmed by another sample; [ ] = another dose, or the depositor's remark. An excerpt weighted towards active compounds, which were near 8% of everything screened.
SMILES,FMDV inh,HCMV antiviral,HCV inhibitor,LASV entry inh,SARS PLP yeast,Marburg entry inh
CCOC(=O)c1[nH]c2ccc(OC)cc2c1NC(=O)c1nonc1C,-6.7%,21.7,?,2.0%,4.5%,10.0%
O=C(NC1CC1)[C@@H]1C[C@H](Sc2nc3ccccc3[nH]2)CN1CC1CCCCC1,-9.5%,.,.,.,.,.
C/C(=N\Nc1nc2ccccc2s1)c1cccs1,-44.7%,-22.3,-25.9%,6.51µM*,-79.9%,?
COC(=O)c1cc(=O)n(Cc2cccs2)c(=Nc2ccc(F)cc2)s1,?,-28.6,?,.,0.1%,.
CC(C)CC(=O)Nc1nnc(SCc2cc(=O)n3ccccc3n2)s1,-28.2%,-24.1,.,-4.2%[46.1 µM],.,.
C=CCn1c(SCC(=O)Nc2sccc2C(N)=O)nc2ccc(Cl)cc2c1=O,?,-81.9*,7.94µM*,?,8.5%,?
CCc1cc(CNC(=O)c2ccc3nc(Cc4ccc(OC)c(OC)c4)oc3c2)on1,-21.1%,-14.6,4.47µM*,.,4.2%,.
CN(C)CCNC(=S)Nc1ccc(Br)cc1,11.4%,-7.1,0.7%,?,15.5%,0.4%
COc1ccc(NC(=O)N(C)C[C@H]2Oc3c(NC(=O)Cc4ccccc4)cccc3C(=O)N([C@H](C)CO)C[C@@H]2C)cc1,17.5%,21.6,15.6%,.,1.5%,.
N#Cc1ccccc1COc1ccc(/C=C/C(=O)O)cc1,0.0%,-71.0*,13.5%,?,-1.1%,?
Cc1ccc2c(c1)c1c(c(=O)n(Cc3ccccc3)c(=O)n1CC(=O)NCc1ccccc1Cl)n2C,-25.0%,29.7,.,-5.2%[46.1 µM],.,4.8%[46.1 µM]
C=CCNC(=O)c1onc(CSc2ccccc2)c1C(=O)NCC=C,-8.2%,-26.5,-28.7%,.,.,.
O=S(=O)(NC1CCc2ccccc21)c1ccc(S(=O)(=O)N2CCCC2)cc1 (centres undefined),.,5.4,11.2µM*,?,14.3%,?
OC(CCN1CCCCC1)(c1ccccc1)C1CCCCC1 (centres undefined),-15.7%,-35.5,.,.,0.7%,5.01µM*
COc1ccc2c(c1)CCC/C(C)=C/C(=O)c1ccccc1O2,.,3.4,.,.,.,.
COC(=O)C1=C(C)N(CC2CC2)C(=O)NC1c1ccccc1 (centres undefined),.,.,.,.,.,-5.3%[14.2 µM]
O=S(=O)(NCc1ccccc1)c1ccc(S(=O)(=O)N(Cc2ccccn2)Cc2ccco2)cc1,.,51.0,-11.8%,-8.7%,5.2%,12.3%
O=C(Nc1ccccc1N1CCOCC1)C1(c2ccc(Cl)cc2)CCC1,?,-66.0*,-29.4%,-21.8%[46.1 µM],-4.8%,?
COc1ccc(-c2cc(C)nc(SCC(=O)c3cccc([N+](=O)[O-])c3)n2)cc1,10.0%,1.1,15.8µM*,4.8%,-1.5%,2.1%
CCOC(=O)c1sc(NC(=O)c2ccc(OC(C)=O)cc2)nc1C,37.2%,-81.9*,?,.,9.9%,?
Nc1c(C(=O)Nc2ccc(Cl)c(C(F)(F)F)c2)sc2nc3c(cc12)N1CCC3CC1,?,-93.1*,.,?,.,?
Oc1cc(Nc2cccnc2)cc2cccnc12,-13.9%,-97.7*,.,.,-4.4%,.
CCOc1ccc(-c2nc(CSCC(=O)NC3CCCc4ccccc43)c(C)o2)cc1 (centres undefined),0.0%,-23.7,17.8µM*,-12.2%,10.7%,-15.4%
Oc1ccc(Br)cc1-c1cc(-c2ccc(Cl)cc2)n[nH]1,-11.6%,-77.4*,10µM*,-4.5%,-10.5%,-22.2%
O=C(CN1CCN(c2cccc(Cl)c2)CC1)NC1CCCc2ccccc21 (centres undefined),-18.7%,-6.6,-9.2%,?,-4.2%,?
SMILES,FMDV inh,HCMV antiviral,HCV inhibitor,LASV entry inh,SARS PLP yeast,Marburg entry inh
CC(=O)NC1CCCc2c1cnn2-c1ccc(C(C)(C)C)cc1 (centres undefined),-19.8%,-28.3,10µM*,-23.1%,-6.1%,7.3%
Cc1cnc(CNc2nc3cc(-c4ccccc4C)sc3c(=O)n2C)cn1,-13.6%,-5.5,.,.,.,.
Cc1ccc2c(c1)c1nc3ccccc3nc1n2CCN1CCOCC1,5.3%,-14.0,12.6µM*,?,-0.8%,-21.9%
O=C(Nc1cccc(-c2csc(-c3ccccc3)n2)c1)c1cccs1,.,-27.5,10µM*,?,-10.8%,?
O=C(NCCCN1CCC(Cc2ccccc2)CC1)C1CC(=O)N(C2CCCCCC2)C1 (centres undefined),-13.3%,-1.8,3.98µM*,-12.1%,-3.5%,14.1µM*
CCOc1ccc2nc(N3CCC(C(=O)N4CCN(c5ccccn5)CC4)CC3)sc2c1,14.1µM*,.,6.31µM*,.,-11.2%,5.7%
CC(=O)Nc1ccc(S(=O)(=O)Nc2nc3ccccc3nc2Nc2ccc(O)cc2)cc1,5.4%,-21.7,13.2%,.,0.4%,.
C/C(=N/Nc1ccccc1C(=O)O)c1cccs1,81.4%,67.8,17.1%,?,5.4%,6.1%
COc1cccc(/C=C/C(=O)c2ccc3c(c2)OCCO3)c1OC,-1.5%,-95.7*,-11.2%,?,-8.2%,?
C[C@H](NC(=O)c1ccccn1)C(O)c1nc2ccccc2[nH]1 (some centres undefined),.,-1.9,.,.,.,.
Cc1ccc(NCC(=O)Nc2ccc(F)c(Cl)c2)cc1S(=O)(=O)N1CCOCC1,?,-60.6*,.,.,.,.
CCOc1cc(CNc2ccc(N3CCN(C(C)=O)CC3)cc2)cc(Br)c1OC,-26.7%,?,1.6%,-12.3%,28.7%,-4.9%
c1ccc(Cc2nnc3n2CCN(Cc2cnc(-c4ccccc4)s2)CC3)cc1,-19.2%,.,.,.,.,.
COC(=O)[C@@H]1CCCN1C(=O)c1c(OC)cc(=O)n2c1CCN(Cc1ccc(C)o1)CC2,0.4%,.,.,.,.,.
COc1ccc(C(=O)OCC(=O)N2CCN(C(=O)c3ccco3)CC2)c(OC)c1OC,0.4%,-102.3*,.,.,.,.
CC(C)(C)C(=O)N1CCN(c2ccnc3cc(Cl)ccc23)CC1,?,-98.2*,?,.,2.7%,.
O=C(Nc1cc(Cl)cc(Cl)c1)c1cccc(OC(F)F)c1,39.8µM*,-74.7*,?,-13.7%,-45.7%,-11.9%
Cc1nn(-c2cccc(Cl)c2)nc1C(=O)Nc1cccc(C(=O)NC2CC2)c1,?,3.5,10µM*,.,-4.1%,.
CC(C)(Cc1cc(CC(C)(C)C(=O)O)cc(C(C)(C)C)c1)C(=O)O,-8.9%,7.5,17.3%,.,9.1%,.
Cc1ccc(CCNC(=O)c2ccc(Cn3c(=O)c4cccn4c4cccnc43)cc2)cc1,-3.8%,-60.0*,.,-7.5%[46.1 µM],.,.
COCCNC(=O)C1(C)CCN(Cc2cccc(Oc3ccccc3)c2)C1 (centres undefined),-18.3%,-31.4,.,.,.,.
Cc1cccc(CCNC(=O)Cn2ncc3c(=O)oc4ccccc4c32)c1,0.0%,2.4,.,1.4%[46.1 µM],.,-0.5%[46.1 µM]
O=C(Nc1ccc2nn(-c3ccccc3)nc2c1)c1ccc(-c2cccc(Cl)c2)o1,-11.0%,-74.6*,.,-1.5%[46.1 µM],.,.
